# Hits are enriched below; roughly 3.8% of the tested compounds scored in any of these assays.
# CBFb RUNX1 block: qHTS Assay for Compounds Blocking the Interaction Between CBF-beta and RUNX1 for the Treatment of Acute Myeloid Leukemia. Potency, µM (top dose mostly 59.8 µM), inactives show top-dose activity, negative = inhibition, hits mostly inhibitors. AlphaScreen CBFb-His/RUNX1-biotin binding, biochemical. AID 1477, 2009. Runt-related transcription factor 1 (Homo sapiens) + Core-binding factor subunit beta …. 230,000 tested, under 10 active; further: % of control where 0% means no effect
#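 Read-out: AlphaScreen. Format: His-CBF-beta with biotinylated RUNX1 (30 nM each) preincubated 20 min, compound 15 min, Ni-chelate plus streptavidin beads 90 min; room temperature throughout.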
# KCNH2 3.1 block: qHTS for Inhibitors of KCHN2 3.1: Mutant qHTS; Potassium voltage-gated channel subfamily H member 2, brain isoform KCNH2 3.1 (human); activity change, % (tested at about 1.8 µM); U2OS KCNH2 3.1, thallium flux FluxOr; active compounds read low; 340,000 tested, 0.95% active;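 active means maximum activity change below -70%; inconclusive means maximum activity change from -70% to -50%; inactive means maximum activity change above -50%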;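 further: thallium influx rate constant from kinetic fluorescence after stimulation buffer; on the % scale 0 is the no-effect control and ±100 the full control effect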
#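 Normalized rate constant (relative to positive and negative DMSO controls) derived from a 2 min kinetic fluorescence read after stimulation; U2OS cells expressing the 3.1 isoform via virus at 1.77 x 10^8 /mL.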
# hERG WT inh: qHTS for Inhibitors of KCHN2 3.1: Wildtype qHTS; U2OS, BacMam KCNH2, thallium flux FluxOr; active compounds read low; activity change, % at 1.84 µM; 340,000 tested, 0.37% active;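 active means maximum activity change below -70%; inconclusive means maximum activity change between -70% and -50%; inactive means maximum activity change above -50%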; further: on the % scale 0 is the no-effect control and ±100 the full control effect
#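 U2OS cells transduced with wild-type KCNH2 virus are loaded with FluxOr dye for 45 min, and thallium flux is measured in kinetic reads before and after stimulation buffer. Rate constants are normalized to DMSO controls.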
# VDR inh: Inhibitors of the vitamin D receptor (VDR): qHTS | Vitamin D3 receptor (Homo sapiens), P11473 | VDR-SRC2-3 peptide fluorescence polarization, 2 h | Potency, µM, for the others: max response, negative = inhibition, usual class: inhibitors | 400,000 tested, 0.93% active | AID 504847, 2011; further: potency means the concentration at half of the fitted maximal effect; on the % scale 0 is the no-effect control and ±100 the full control effect
#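 Inhibition of the VDR/SRC2-3 peptide interaction is quantified by fluorescence polarization. Compounds (23 nl, pintool) incubate with the reagents for 2 hours at ambient room temperature.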
# PLK1 PBD block: qHTS for Inhibitors of PLK1-PDB (polo-like kinase 1 - polo-box domain): Primary Screen | Plk1 PBD binding of FITC phosphopeptide, fluorescence polarization | 360,000 tested, 2.8% active | AID 720504, 2013 | Potency, µM, for inactives: max response, negative = inhibition, usual class: inhibitors; further: potency means the concentration at half of the fitted maximal effect; series mostly up to about 57 µM; on the % scale 0 is the no-effect control and ±100 the full control effect; nearly all actives have a fitted effect of over 65% in size
# MBNL1-CUG inh: qHTS Assay for Inhibitors of MBNL1-poly(CUG) RNA binding; Muscleblind-like protein 1 (Homo sapiens), Q9NR56; 280,000 tested, 0.036% active; TR-FRET MBNL1-His/biotin-(CUG)12 binding, 665/545 ratio; Potency, µM (titrated, usually from 57.5 µM), for the others: top-dose activity change, negative = inhibition, actives largely listed as inhibitors; active means well fitted inhibition curve with a large enough effect in the signal ratio, with a control signal flat, not every such curve was filed as active; inconclusive means small, poorly fitted or top-dose-only effect, or effect the other way, or a change in a side signal; inactive means no such curve, though single readings can be large or run the other way; the % refers to the signal ratio; further: potency means the concentration at half of the fitted maximal effect; on the % scale 0 is the no-effect control and ±100 the full control effect
#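 Ratiometric TR-FRET (665 over 545 nm, excitation 340 nm) tracks disruption of MBNL1-His/biotin-(CUG)12 complex after 60 min at room temperature, with compounds at 92 nM to 58 uM final.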
# Numbers without * were called inactive; ? = inconclusive; · = no result shown; ! = a repeat was not active; [ ] = another dose, or the depositor's remark. Unless noted, the call rests on the fitted dose curve; in most records, active means well fitted curve in the direction sought with a large enough effect; inconclusive means small, poorly fitted or top-dose-only effect, or another doubt; inactive means no such curve, though single readings can be large; an effect the other way counts as inactive or inconclusive.
SMILES,CBFb RUNX1 block,KCNH2 3.1 block,hERG WT inh,VDR inh,PLK1 PBD block,MBNL1-CUG inh
O=C(NCCCn1ccnc1)C(=O)Nc1ccccc1,3%,3,-17,0%,30µM*,-9%
COc1ccccc1NC(=S)Nc1cccc2cnccc12,-5%,12,1,?,30µM*,39%
CCOc1ccc(NC(=O)Cn2c(=O)n(CCc3ccccc3)c(=O)c3c4c(sc32)CCCC4)cc1,·,·,·,-5%,·,·
O=C(O)c1cccc2c1C(=O)c1cc([N+](=O)[O-])cc([N+](=O)[O-])c1-2,·,4,-1,·,?,·
CCCN1CNc2c(c(=O)[nH]c(=S)n2CCc2cccc(OC)c2OC)C1,·,·,·,-21%,·,·
Cc1ccc(C(=O)NCC2CCCO2)cc1N1CCCC1=O (centres undefined),5%,-5,-1,7%,27µM*,6%
CCN(c1ccc(OC)cc1)S(=O)(=O)c1ccc2[nH]c3c(c2c1)CCCCC3,·,·,·,4%,·,·
NS(=O)(=O)c1ccc(N2CCN(CCOc3ccc(Cl)cc3)CC2)nc1,·,-95*,3,?,-4%,-2%
Cc1cc(C)cc(C(=O)N(C)C2CCCN(Cc3ccccc3F)C2)c1 (centres undefined),·,-4,0,2%,-8%,-6%
CC(=O)OCCN1C(=O)c2c(C)nc3ccc(S(=O)(=O)N4CCOCC4)cc3c2C1=O,11%,·,·,-1%,·,·
Cc1ccc(-c2noc(-c3ccccc3NC(=O)C3CC(=O)N(c4ccc(C)cc4)C3)n2)cc1 (centres undefined),·,·,·,7%,·,·
Oc1cccc(C(=S)N2CCCCC2)c1,-3%,-146*,-4,?,11µM*,-2%
O=C(COc1cccc2ccccc12)Nc1cc(Cl)ccc1C(=O)O,·,2,20,-30%,21µM*,-6%
CN1CCN(NS(=O)(=O)c2cccs2)CC1,-5%,12,-6,-20%,9.5µM*,·
CCc1ccc2occ(CC(=O)Nc3c(C(=O)c4ccccc4)oc4ccccc34)c2c1,·,·,·,14%,·,·
Cc1cccc(N2CCN(S(=O)(=O)c3ccc4c(c3)NC(=O)CO4)CC2)c1C,·,16,7,-27%,27µM*,-1%
COc1ccc(S(=O)(=O)N2CCN(c3ccc(C)cc3C)CC2)cc1OC,14%,-6,1,-27%,24µM*,-3%
CCN(CC)S(=O)(=O)c1cc(NC(=O)c2ccc(Br)s2)ccc1C,-4%,10,-5,?,19µM*,?
NC(=S)N/N=C/c1ccc(-c2ccccc2)o1,2%,1,35,-19%,-9%,?
O=C(c1ccc(F)cc1)N1CCN(Cc2ccccc2)CC1,·,-2,0,-18%,-11%,-12%
Cc1ccc(C)c2c1NC(C(=O)O)C1CC=CC21 (centres undefined),·,·,·,-22%,·,·
CCN1CCc2c(sc(NC(=S)NC(=O)c3ccccc3)c2C#N)C1,-8%,6,2,79µM*,11µM*,2%
CCCn1c(SCC(=O)Nc2nnc(C)s2)nnc1-c1ccoc1C,5%,-10,-6,?,27µM*,-21%
COc1ccc(OC)c(CCNC(=O)c2ccc3[nH]c(C)c(C)c3c2)c1,·,·,·,9%,·,·
OCC(O)C(O)C(O)C(O)CO (centres undefined),-2%,·,·,1%,·,·

# Source: PubChem BioAssay
